{"source": "PubChem BioAssay (NCATS)", "key": {"[1]": {"molecular_target": "Cytochrome P450 1A2 (Homo sapiens) (UniProt P05177)", "sequence (P05177 whole entry, looked up)": "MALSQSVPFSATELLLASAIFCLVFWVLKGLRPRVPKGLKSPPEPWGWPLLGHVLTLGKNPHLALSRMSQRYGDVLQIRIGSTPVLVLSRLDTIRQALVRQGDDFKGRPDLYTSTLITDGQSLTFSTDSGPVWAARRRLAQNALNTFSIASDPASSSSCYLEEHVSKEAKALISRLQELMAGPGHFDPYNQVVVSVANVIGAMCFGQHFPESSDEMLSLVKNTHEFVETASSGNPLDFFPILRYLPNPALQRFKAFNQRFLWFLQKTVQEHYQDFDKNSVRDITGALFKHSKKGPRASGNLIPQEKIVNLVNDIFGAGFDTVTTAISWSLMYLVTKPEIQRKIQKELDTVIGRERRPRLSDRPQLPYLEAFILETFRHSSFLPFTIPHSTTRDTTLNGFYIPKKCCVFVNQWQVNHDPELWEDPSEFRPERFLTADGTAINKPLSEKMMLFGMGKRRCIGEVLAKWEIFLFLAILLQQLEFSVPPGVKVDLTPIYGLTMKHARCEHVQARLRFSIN", "test": "p450-cyp1a2 (AID 410); note: potency is the fitted concentration of half-maximal effect", "summary_of_the_method": "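Luminescent demethylation readout: Luciferin-ME (100uM, equal to Km) turned over by 20nM CYP1A2 for 60 min at room temperature after NADPH regeneration addition, following 10 min compound preincubation. Normalization used 57 uM furafylline as full inhibition.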"}, "[2]": {"test": "Cell Viability - BJ (AID 421); note: potency is the fitted concentration of half-maximal effect", "details": "BJ fibroblast viability, qHTS", "summary_of_the_method": "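Quantitative HTS: ATP depletion in BJ cells after 40 hr compound exposure in complete culture medium, detected with CellTiter-Glo; AC50 from standard Hill fits.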"}, "[3]": {"test": "Cell Viability - Jurkat (AID 426;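 active = dose-dependent loss of cell ATP signal giving a full or clear fitted curve, ranked by lower potency value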; note: potency is the fitted concentration of half-maximal effect)", "details": "qHTS", "summary_of_the_method": "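Cytotoxicity taken as drop in cellular ATP (CellTiter-Glo luminescence, 20 min room temperature) after 40 hr, 37C treatment of 5000 Jurkat Clone E6-1 cells per well; concentration-response fitted with Hill equation for AC50.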"}, "[4]": {"test": "Cell Viability - Hek293 (AID 427;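 active = compounds whose dose-response curve shows a full or clear partial loss of cell viability, called from curve shape rather than a numeric limit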;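 note: potency is the fitted concentration of half-maximal effect; cells exposed to compound for 40 hours at 37 °C before reading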)", "details": "qHTS", "summary_of_the_method": "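AC50 values derive from Hill-modelled concentration-response of ATP-based luminescence, normalized between DMSO-only and 100 uM tamoxifen controls. Cells were exposed in complete culture medium for 40 hr at 37 °C before detection.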"}, "[5]": {"test": "Cell Viability - HepG2 (AID 433); note: potency is the fitted concentration of half-maximal effect", "details": "qHTS", "summary_of_the_method": "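Cytotoxicity read as ATP loss (CellTiter-Glo luminescence) after 40 hr compound exposure of HepG2, 1500 cells/well, 37 °C. AC50 by Hill equation; 0% set by DMSO, 100% inhibition by 100 uM tamoxifen.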"}, "[6]": {"test": "Cell Viability - MRC5 (AID 434); note: potency is the fitted concentration of half-maximal effect", "details": "MRC5 lung fibroblast viability, qHTS", "summary_of_the_method": "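Decrease in intracellular ATP, quantified by luciferase light output, reflects compound toxicity toward MRC5 cells exposed for 40 hr in complete culture medium. Concentration-response curves, scaled between DMSO and 100 uM tamoxifen, gave AC50 values.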"}, "[7]": {"test": "Cell Viability - SK-N-SH (AID 435); note: potency is the fitted concentration of half-maximal effect", "details": "SK-N-SH neuroblastoma cell viability qHTS", "summary_of_the_method": "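qHTS cytotoxicity: CellTiter-Glo ATP luminescence after 40 h compound exposure of human neuroblastoma SK-N-SH cells at 37 °C. AC50 derived by Hill-equation fitting, with DMSO as basal and 100 uM tamoxifen as full inhibition.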"}, "[8]": {"test": "AP1 Signaling Pathway (AID 357; active = well fitted curve in either direction with a large enough effect, not every such curve was filed as active; note: % is set by controls: 0 for no effect and ±100 for the full control effect)", "details": "ME-180 AP-1-bla reporter, EGF-induced, beta-lactamase ratio, 5 h; at 38 µM (top of the series)", "summary_of_the_method": "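AP-1-bla ME-180 cells, Opti-MEM + 0.5% dialyzed FBS, plated overnight 37 °C. Cpd titration + EC50 EGF, 5 h 37 °C. CCF4 2.5 h RT; ex 405, em 460/530 ratio → %activity, AC50.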"}, "[9]": {"test": "Stat Signaling Pathway (AID 446; active = well fitted curve in either direction with a large enough effect, not every such curve was filed as active;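 note: ME-180 cervical cancer cells given 40 pM IL-6 alongside compound; SIE-controlled beta-lactamase reporter measured as 460/530 nm FRET emission ratio; % is set by controls: 0 for no effect and ±100 for the full control effect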)", "details": "ME-180 SIE beta-lactamase reporter, IL-6 stimulated, 5 h; at 38 µM (top of the series)", "summary_of_the_method": "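Overnight-plated ME-180 cells bearing a STAT Inducible Element beta-lactamase reporter; 5 h co-exposure to compound and 40 pM IL-6; values normalized to 300 pM IL-6 and 125 nM JAK inhibitor controls.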"}}, "note": "Values joined by “and” are separate entries in the source; they are usually repeats but may differ in a detail not shown here. Identical values can stand only once. Records with an inconclusive call do not appear. More than one record can exist for a structure, and the calls need not agree. Active and inactive are the calls of the source. Unless noted, calls come from the whole dose curve."}
{"smiles": "COC(=O)[C@@H](N)CCCN=C(N)N[N+](=O)[O-]", "values": [{"measurement": "Potency", "setting": "[1]", "result": "inactive"}]}
{"smiles": "Nc1ccc(Cl)cc1", "values": [{"measurement": "Potency", "setting": "[2]", "result": "> 92 µM (inactive)"}, {"measurement": "Potency", "setting": "[3]", "result": "> 92 µM (inactive)"}, {"measurement": "Potency", "setting": "[4]", "result": "> 92 µM (inactive)"}, {"measurement": "Potency", "setting": "[5]", "result": "> 92 µM (inactive)"}, {"measurement": "Potency", "setting": "[6]", "result": "> 92 µM (inactive)"}, {"measurement": "Potency", "setting": "[7]", "result": "> 92 µM (inactive)"}]}
{"smiles": "Cc1nc(-c2ccc(-c3ccc(C(=O)N4CCc5cc6c(cc54)C4(CCN(C)CC4)CO6)cc3)c(C)c2)no1", "values": [{"measurement": "Potency", "setting": "[1]", "result": "inactive and 39.8 µM (active)"}]}
{"smiles": "Nc1ccc([N+](=O)[O-])cc1", "values": [{"measurement": "Potency", "setting": "[2]", "result": "> 92 µM (inactive)"}, {"measurement": "Potency", "setting": "[3]", "result": "> 92 µM (inactive)"}, {"measurement": "Potency", "setting": "[4]", "result": "> 92 µM (inactive)"}, {"measurement": "Potency", "setting": "[5]", "result": "> 92 µM (inactive)"}, {"measurement": "Potency", "setting": "[6]", "result": "> 92 µM (inactive)"}, {"measurement": "Potency", "setting": "[7]", "result": "> 92 µM (inactive)"}]}
{"smiles": "S=C(NC1CCCCC1)N1CCC(c2cnc[nH]2)CC1", "values": [{"measurement": "activity change, negative = inhibition", "setting": "[8]", "result": "-10.5% (inactive)"}, {"measurement": "activity, negative = inhibition", "setting": "[9]", "result": "6.17% (inactive)"}]}
{"smiles": "COc1ccc(C(c2ccc(OC)cc2)C(Cl)(Cl)Cl)cc1", "values": [{"measurement": "Potency", "setting": "[2]", "result": "> 92 µM (inactive)"}, {"measurement": "Potency", "setting": "[5]", "result": "> 92 µM (inactive)"}, {"measurement": "Potency", "setting": "[6]", "result": "> 92 µM (inactive)"}, {"measurement": "Potency", "setting": "[7]", "result": "> 92 µM (inactive)"}]}
{"smiles": "Cc1cc(O)ccc1Cl", "values": [{"measurement": "Potency", "setting": "[2]", "result": "> 92 µM (inactive)"}, {"measurement": "Potency", "setting": "[3]", "result": "> 92 µM (inactive)"}, {"measurement": "Potency", "setting": "[4]", "result": "> 92 µM (inactive)"}, {"measurement": "Potency", "setting": "[5]", "result": "> 92 µM (inactive)"}, {"measurement": "Potency", "setting": "[6]", "result": "> 92 µM (inactive)"}, {"measurement": "Potency", "setting": "[7]", "result": "> 92 µM (inactive)"}]}
{"smiles": "O=S(=O)(c1ccc(Cl)cc1)c1ccc(Cl)cc1", "values": [{"measurement": "Potency", "setting": "[2]", "result": "> 92 µM (inactive)"}, {"measurement": "Potency", "setting": "[3]", "result": "> 92 µM (inactive)"}, {"measurement": "Potency", "setting": "[4]", "result": "> 92 µM (inactive)"}, {"measurement": "Potency", "setting": "[5]", "result": "> 92 µM (inactive)"}, {"measurement": "Potency", "setting": "[6]", "result": "> 92 µM (inactive)"}, {"measurement": "Potency", "setting": "[7]", "result": "> 92 µM (inactive)"}]}
{"smiles": "COc1ccc(C(=O)c2c(C)n(CCN3CCOCC3)c3cc(I)ccc23)cc1", "values": [{"measurement": "Potency", "setting": "[1]", "result": "15.8 µM (active)"}]}
{"smiles": "CCOP(=O)(NC(C)C)Oc1ccc(SC)c(C)c1", "note": "(centres undefined)", "values": [{"measurement": "Potency", "setting": "[2]", "result": "> 92 µM (inactive)"}, {"measurement": "Potency", "setting": "[3]", "result": "> 92 µM (inactive)"}, {"measurement": "Potency", "setting": "[5]", "result": "> 92 µM (inactive)"}, {"measurement": "Potency", "setting": "[6]", "result": "> 92 µM (inactive)"}, {"measurement": "Potency", "setting": "[7]", "result": "> 92 µM (inactive)"}]}
{"smiles": "C=CC(=O)NCNC(=O)C=C", "values": [{"measurement": "Potency", "setting": "[2]", "result": "> 92 µM (inactive)"}, {"measurement": "Potency", "setting": "[3]", "result": "> 92 µM (inactive)"}, {"measurement": "Potency", "setting": "[4]", "result": "> 92 µM (inactive)"}, {"measurement": "Potency", "setting": "[5]", "result": "> 92 µM (inactive)"}, {"measurement": "Potency", "setting": "[6]", "result": "> 92 µM (inactive)"}, {"measurement": "Potency", "setting": "[7]", "result": "> 92 µM (inactive)"}]}
